Measured values reported in the supplement of paper PMC6555819.

Legend:
Test in all cases: PBM binding z-score (relative to random genomic background probes); higher = stronger binding; sequences stand for … in GC…GCGATTGACAGCGTAGAATGAAGG
[1] = test system: FXR:RXRa (NR concentration 270 nM, RXRa partner concentration 90 nM)
Outline: (§1)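 Binding z-scores were set against random background probes. The data came from custom Agilent 4×180K protein-binding microarrays carrying double-stranded probes with 34-nt variable regions, incubated 1 h with ligand-free nuclear receptor dimers. Partner-specific antibodies detected binding, and scanned fluorescence was regression-normalized.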

[2] = test system: LXRa:RXRa (NR concentration 270 nM, RXRa partner concentration 90 nM)
Outline: as §1

[3] = test system: LXRa homodimer (NR concentration 270 nM)
Outline: as §1

[4] = test system: LXRb:RXRa (NR concentration 270 nM, RXRa partner concentration 90 nM)
Outline: as §1

[5] = test system: LXRb homodimer (NR concentration 270 nM)
Outline: as §1

[6] = test system: PPARa:RXRa (NR concentration 270 nM, RXRa partner concentration 90 nM)
Outline: as §1

[7] = test system: PPARg:RXRa (NR concentration 180 nM, RXRa partner concentration 90 nM)
Outline: as §1

[8] = test system: PPARg:RXRa 270nM:90nM, anti-RXR (NR concentration 270 nM, RXRa partner concentration 90 nM)
Outline: as §1

[9] = test system: PPARg:RXRa 30nM:10nM, anti-RXR (NR concentration 30 nM, RXRa partner concentration 10 nM)
Outline: as §1

[10] = test system: PPARg:RXRa 90nM:30nM, anti-RXR (NR concentration 90 nM, RXRa partner concentration 30 nM)
Outline: as §1

[11] = test system: PPARg:RXRa DBDmut IVT, anti-RXR (DBD mutation: RXRa K156A/R161A, NR concentration 270 nM, RXRa partner concentration 90 nM)
Outline: as §1

[12] = test system: PPARg:RXRa IVT, anti-PPARg (NR concentration 270 nM, RXRa partner concentration 90 nM)
Outline: as §1

[13] = test system: PPARg DBDmut:RXRa IVT, anti-PPARg (DBD mutation: PPARg1 K132A/R137A, NR concentration 270 nM, RXRa partner concentration 90 nM)
Outline: as §1

[14] = test system: PPARg DBDmut IVT, anti-PPARg (DBD mutation: PPARg1 K132A/R137A, NR concentration 270 nM)
Outline: as §1

[15] = test system: PPARg homodimer (NR concentration 180 nM)
Outline: as §1

[16] = test system: PXR:RXRa (NR concentration 270 nM, RXRa partner concentration 90 nM)
Outline: as §1

[17] = test system: PXR homodimer (NR concentration 270 nM)
Outline: as §1

[18] = test system: RARa:RXR (NR concentration 270 nM, RXRa partner concentration 90 nM)
Outline: as §1

[19] = test system: RARa homodimer (NR concentration 270 nM)
Outline: as §1

[20] = test system: RARb:RXRa (NR concentration 270 nM, RXRa partner concentration 90 nM)
Outline: as §1

Sequence: CCTCGGAGGACAGAAGGTCAGAGCCGTCCGCTTT
- PBM binding z-score [1]: 1.62
- PBM binding z-score [2]: 1.72
- PBM binding z-score [3]: 0.422
- PBM binding z-score [4]: 1.2
- PBM binding z-score [5]: -0.824
- PBM binding z-score [6]: 1.93
- PBM binding z-score [7]: -0.186
- PBM binding z-score [8]: 0.948
- PBM binding z-score [9]: -0.897
- PBM binding z-score [10]: 0.277
- PBM binding z-score [11]: 0.172
- PBM binding z-score [12]: -0.13
- PBM binding z-score [13]: -1.85
- PBM binding z-score [14]: -1.98
- PBM binding z-score [15]: 1.7
- PBM binding z-score [16]: 1.78
- PBM binding z-score [17]: -0.366
- PBM binding z-score [18]: 2.37
- PBM binding z-score [19]: 0.4
- PBM binding z-score [20]: 3.24

Sequence: CCTCGGAGGACAACAGGAGGTAAGAGCTGCCAGA
- PBM binding z-score [1]: 0.127
- PBM binding z-score [2]: -0.463
- PBM binding z-score [3]: -0.208
- PBM binding z-score [4]: -0.701
- PBM binding z-score [5]: -0.983
- PBM binding z-score [6]: -0.345
- PBM binding z-score [7]: 0.154
- PBM binding z-score [8]: -0.624
- PBM binding z-score [9]: -0.764
- PBM binding z-score [10]: -0.831
- PBM binding z-score [11]: -0.141
- PBM binding z-score [12]: -0.621
- PBM binding z-score [13]: -1.15
- PBM binding z-score [14]: -1.44
- PBM binding z-score [15]: 0.0253
- PBM binding z-score [16]: -0.402
- PBM binding z-score [17]: -0.651
- PBM binding z-score [18]: -0.0361
- PBM binding z-score [19]: 0.0272
- PBM binding z-score [20]: 0.846

Sequence: AGTCAAAGTTCATCTAGCTAACGTAAGATATGCT
- PBM binding z-score [1]: 6.22
- PBM binding z-score [2]: 5.88
- PBM binding z-score [3]: 4.89
- PBM binding z-score [4]: 3.8
- PBM binding z-score [5]: 1.73
- PBM binding z-score [6]: 4.45
- PBM binding z-score [7]: 6.14
- PBM binding z-score [8]: 6.05
- PBM binding z-score [9]: 3.68
- PBM binding z-score [10]: 5.44
- PBM binding z-score [11]: 0.278
- PBM binding z-score [12]: 2.41
- PBM binding z-score [13]: 1.28
- PBM binding z-score [14]: 0.69
- PBM binding z-score [15]: 2.37
- PBM binding z-score [16]: 4.83
- PBM binding z-score [17]: 4.89
- PBM binding z-score [18]: 3.89
- PBM binding z-score [19]: 1.29
- PBM binding z-score [20]: 4.79

Sequence: AGAACGAGGGCAATAAGTTGATAGCACGGGTGGC
- PBM binding z-score [1]: 0.456
- PBM binding z-score [2]: 0.268
- PBM binding z-score [3]: -0.278
- PBM binding z-score [4]: -0.143
- PBM binding z-score [5]: -0.518
- PBM binding z-score [6]: 1.24
- PBM binding z-score [7]: 1.44
- PBM binding z-score [8]: 0.893
- PBM binding z-score [9]: 0.0758
- PBM binding z-score [10]: 0.217
- PBM binding z-score [11]: 3.47
- PBM binding z-score [12]: 2.3
- PBM binding z-score [13]: 0.463
- PBM binding z-score [14]: -0.691
- PBM binding z-score [15]: 0.0949
- PBM binding z-score [16]: 1.09
- PBM binding z-score [17]: 3.39
- PBM binding z-score [18]: 0.217
- PBM binding z-score [19]: 0.04
- PBM binding z-score [20]: 1.84

Sequence: AGAACGAGGGCAATGAGTTGATGGCACGGGTGGC
- PBM binding z-score [1]: 0.145
- PBM binding z-score [2]: 0.254
- PBM binding z-score [3]: -0.585
- PBM binding z-score [4]: -0.493
- PBM binding z-score [5]: -0.436
- PBM binding z-score [6]: 1.25
- PBM binding z-score [7]: 1.29
- PBM binding z-score [8]: 0.598
- PBM binding z-score [9]: -0.239
- PBM binding z-score [10]: 0.238
- PBM binding z-score [11]: 3.36
- PBM binding z-score [12]: 2.88
- PBM binding z-score [13]: 1.3
- PBM binding z-score [14]: -0.157
- PBM binding z-score [15]: -0.0227
- PBM binding z-score [16]: 1.19
- PBM binding z-score [17]: 3.75
- PBM binding z-score [18]: 0.0282
- PBM binding z-score [19]: -0.254
- PBM binding z-score [20]: 1.99

Sequence: TCATATAGGTAAACGGTGAAAGTCGGTGTGGTAA
- PBM binding z-score [1]: 0.188
- PBM binding z-score [2]: 0.878
- PBM binding z-score [3]: 0.118
- PBM binding z-score [4]: 0.712
- PBM binding z-score [5]: -0.229
- PBM binding z-score [6]: 2.17
- PBM binding z-score [7]: 2.41
- PBM binding z-score [8]: 4.15
- PBM binding z-score [9]: 4.43
- PBM binding z-score [10]: 4.57
- PBM binding z-score [11]: 4.37
- PBM binding z-score [12]: 3.34
- PBM binding z-score [13]: 1.61
- PBM binding z-score [14]: 0.702
- PBM binding z-score [15]: 0.811
- PBM binding z-score [16]: 0.39
- PBM binding z-score [17]: 0.405
- PBM binding z-score [18]: 0.111
- PBM binding z-score [19]: 0.67
- PBM binding z-score [20]: 0.522

Sequence: TAGCCTAGGTCATTCAGGGGCCAGTTTAGAAAGC
- PBM binding z-score [1]: 4.19
- PBM binding z-score [2]: 3.81
- PBM binding z-score [3]: 1
- PBM binding z-score [4]: 3.32
- PBM binding z-score [5]: 0.887
- PBM binding z-score [6]: 3.8
- PBM binding z-score [7]: 1.98
- PBM binding z-score [8]: 2.15
- PBM binding z-score [9]: 0.497
- PBM binding z-score [10]: 1.59
- PBM binding z-score [11]: 1.47
- PBM binding z-score [12]: 2.77
- PBM binding z-score [13]: 0.115
- PBM binding z-score [14]: 0.428
- PBM binding z-score [15]: 0.877
- PBM binding z-score [16]: 2.37
- PBM binding z-score [17]: -0.0546
- PBM binding z-score [18]: 3.52
- PBM binding z-score [19]: -0.367
- PBM binding z-score [20]: 3.61

Sequence: TATCCAGGGTCAAAGGCCAGAGTACGAATGTCGA
- PBM binding z-score [1]: 7.03
- PBM binding z-score [2]: 5.91
- PBM binding z-score [3]: 2.02
- PBM binding z-score [4]: 5.03
- PBM binding z-score [5]: 2.02
- PBM binding z-score [6]: 6.22
- PBM binding z-score [7]: 7.96
- PBM binding z-score [8]: 7.53
- PBM binding z-score [9]: 5.26
- PBM binding z-score [10]: 6.94
- PBM binding z-score [11]: 2.23
- PBM binding z-score [12]: 4.91
- PBM binding z-score [13]: 0.174
- PBM binding z-score [14]: 1.96
- PBM binding z-score [15]: 2.06
- PBM binding z-score [16]: 4.77
- PBM binding z-score [17]: 0.563
- PBM binding z-score [18]: 6.33
- PBM binding z-score [19]: 1.05
- PBM binding z-score [20]: 4.55

Sequence: CCGACGGGGGCATAAGGTTACCATAAGCCAGCCC
- PBM binding z-score [1]: 3.27
- PBM binding z-score [2]: 4.13
- PBM binding z-score [3]: 0.249
- PBM binding z-score [4]: 4.27
- PBM binding z-score [5]: 3.6
- PBM binding z-score [6]: 3.87
- PBM binding z-score [7]: 2.48
- PBM binding z-score [8]: 3.54
- PBM binding z-score [9]: 1.17
- PBM binding z-score [10]: 2.82
- PBM binding z-score [11]: 1.29
- PBM binding z-score [12]: 2.29
- PBM binding z-score [13]: 0.647
- PBM binding z-score [14]: 0.997
- PBM binding z-score [15]: 1.67
- PBM binding z-score [16]: 2.75
- PBM binding z-score [17]: 0.496
- PBM binding z-score [18]: 3.93
- PBM binding z-score [19]: 0.379
- PBM binding z-score [20]: 2.86

Sequence: TTACCAAGATGAGCTGAGGTCGTTGATCCAACTC
- PBM binding z-score [1]: 0.71
- PBM binding z-score [2]: 0.408
- PBM binding z-score [3]: 0.0791
- PBM binding z-score [4]: 0.458
- PBM binding z-score [5]: -0.782
- PBM binding z-score [6]: 0.853
- PBM binding z-score [7]: 0.0458
- PBM binding z-score [8]: 0.511
- PBM binding z-score [9]: 0.543
- PBM binding z-score [10]: 0.66
- PBM binding z-score [11]: 0.238
- PBM binding z-score [12]: 0.101
- PBM binding z-score [13]: -0.000343
- PBM binding z-score [14]: -0.456
- PBM binding z-score [15]: 0.0396
- PBM binding z-score [16]: 1.87
- PBM binding z-score [17]: 0.628
- PBM binding z-score [18]: 1.35
- PBM binding z-score [19]: -0.33
- PBM binding z-score [20]: 0.279

Sequence: GCGACAGGGGCATCAGCAGGTTACCATAACTTAA
- PBM binding z-score [1]: 0.0406
- PBM binding z-score [2]: 0.297
- PBM binding z-score [3]: -0.329
- PBM binding z-score [4]: 1.42
- PBM binding z-score [5]: -0.683
- PBM binding z-score [6]: 1.33
- PBM binding z-score [7]: 0.386
- PBM binding z-score [8]: 0.0152
- PBM binding z-score [9]: -0.411
- PBM binding z-score [10]: -0.547
- PBM binding z-score [11]: 0.0717
- PBM binding z-score [12]: -0.102
- PBM binding z-score [13]: -1.02
- PBM binding z-score [14]: -1.18
- PBM binding z-score [15]: 0.4
- PBM binding z-score [16]: 0.643
- PBM binding z-score [17]: 0.0793
- PBM binding z-score [18]: 1.08
- PBM binding z-score [19]: -0.68
- PBM binding z-score [20]: 1.27
